In the library only some 6% were active in any assay of this set; here they are far more common.
D1 antag – human D1 dopamine receptor antagonism. 360,000 tested, 3.2% active. activity change, negative = inhibition, % at 10 µM. P21728. HEK293 TREx D1 cells, calcium flux, dopamine EC80; active compounds read low; in the data active = activity change below about -30%; also: % is scaled to controls: 0 for no effect and ±100 for the full control effect
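After overnight tetracycline induction at 30 C, force-coupled D1 HEK293 cells took up a no-wash calcium dye at room temperature. Compounds were added and monitored 180 s, and the response to EC80 dopamine was then recorded.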
D1 potentiator – human D1 dopamine receptor positive modulation. P21728. HEK293 TREx D1 cells, calcium flux, dopamine EC20 potentiation. potentiation, % at 10 µM. 360,000 tested, 0.036% active. AID 504651; in the data active = potentiation above about 30%; also: 0% is about no effect
D1 agonist – human D1 receptor agonism; HEK293 T-REx D1 cells, calcium flux, agonist mode; activation, % at 2 µM; 360,000 tested, 1% active; in the data active = activation above about 30%; also: 0% is about no effect
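Agonism was scored from calcium flux recorded over 180 s (1 read/s) after pintool compound addition, following a 10-cycle baseline. Cells were inducible force-coupled HEK293 TREx D1, plated overnight at 30 C and loaded with no-wash calcium dye.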
DRD3 antagonist – blocks the human D3 dopamine receptor | 360,000 tested, 2.5% active | D3R cells, DiscoveRx beta-arrestin luminescence, antagonist mode; active compounds read low | max response, negative = inhibition, %; in the data active = max response below about -50%; inconclusive = no clear call, values can overlap the other calls; also: % is scaled to controls: 0 for no effect and ±100 for the full control effect
Target sequence (P35462 whole entry, looked up): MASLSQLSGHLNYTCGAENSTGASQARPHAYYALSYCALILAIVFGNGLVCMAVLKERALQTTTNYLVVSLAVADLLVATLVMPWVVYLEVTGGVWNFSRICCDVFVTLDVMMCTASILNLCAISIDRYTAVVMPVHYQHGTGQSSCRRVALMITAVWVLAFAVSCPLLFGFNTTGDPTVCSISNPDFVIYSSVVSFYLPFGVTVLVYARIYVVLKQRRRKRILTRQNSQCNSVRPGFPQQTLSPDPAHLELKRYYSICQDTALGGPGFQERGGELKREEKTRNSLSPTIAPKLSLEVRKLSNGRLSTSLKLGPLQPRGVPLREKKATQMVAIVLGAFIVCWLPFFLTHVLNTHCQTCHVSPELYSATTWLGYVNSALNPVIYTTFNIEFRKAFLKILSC
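Cells plated overnight at 1500 cells/well, then exposed to library compounds with dopamine controls for 90 minutes at 37 degrees C. DiscoveRx reagent added for 30–60 minutes at room temperature; luminescence read, quantitative HTS format.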
D3 ag – D3 dopamine receptor (human) agonism; 410,000 tested, 0.58% active; D3R DiscoveRx beta-arrestin cells, luminescence, 90 min; max activation, %; P35462; in the data active = max activation above about 30%; also: 0% is about no effect
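Cells at 1500/well, incubated overnight, then treated with pinned compounds (dopamine as control) for 90 min at 37 degrees C. DiscoveRx reagent added for 30 - 60 minutes at room temperature; luminescence read.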
The depositor's hits bear a star; ? = inconclusive; · = not tested or not shown; ! = a repeat was not active.

SMILES | D1 antag | D1 potentiator | D1 agonist | DRD3 antagonist | D3 ag
CC(=O)N1CCN(c2ccc(NC(=O)c3ccco3)cc2Cl)CC1 | -9.8 | -2.5 | 3.6 | -7.8 | 0.8
CCOC(=O)c1ccc(-n2c(CCC(=O)O)ccc2-c2ccccc2)cc1O | 3.5 | -2.8 | -1.3 | · | 5.6
O=c1cc(-c2ccccc2)n(S(=O)(=O)c2ccc3ccccc3c2)o1 | · | · | · | -77.0* | -4.7
COc1ccccc1NC(=S)NC(=O)c1c(-c2ccccc2Cl)noc1C | -2.6 | -3.4 | 10.0 | 9.5 | -1.8
S=c1[nH]nc(-c2ccncc2)n1Cc1ccco1 | -19.2 | -6.5 | 2.3 | 6.9 | -3.0
COc1ccc(C)cc1NC(=O)CN1CCN(C/C=C/c2ccccc2)CC1 | 4.6 | -7.2 | 38.0* | -70.0* | -1.0
Cc1cc2c(s1)c1cnn(Cc3cccc(C(F)(F)F)c3F)c(=O)c1n2C | 6.4 | -3.8 | 0.4 | · | ·
CCn1c(C(=O)NCc2cccc(Br)c2)cc2oc3ccccc3c21 | 23.0 | -3.1 | 10.8 | · | -9.6
CCN(CC(=O)N1CCN(Cc2ccccc2)CC1)S(=O)(=O)c1ccccc1 | -18.2 | -7.5 | 11.3 | ? | -9.9
Cc1cc(Cl)ccc1OC(C)c1nnc(N)s1 (centres undefined) | -48.6* | -2.5 | 2.6 | -5.5 | 0.9
Cc1ccccc1-n1sc2cc(F)ccc2c1=O | 2.1 | 0.2 | 31.6* | -15.1 | -3.0
Cc1sc(NC(=O)c2ccco2)nc1-c1ccc2c(c1)CC(C)N2C(=O)C1CC1 (centres undefined) | 5.6 | 9.4 | 1.4 | 26.6 | 42.0*
CCn1c(C(=O)NCc2ccccc2Br)cc2oc3ccccc3c21 | -4.4 | -4.8 | 2.9 | · | 41.9*
Cc1ccc(NS(=O)(=O)c2cc([N+](=O)[O-])ccc2NNC(=S)Nc2cccc(Cl)c2)c(C)c1 | 3.6 | 9.0 | 0.9 | -73.2* | -4.2
Cc1cccc(N2C(=O)CS(=O)(=O)C23C(=O)N(Cc2c(F)cccc2Cl)c2ccccc23)c1 (centres undefined) | 10.6 | -3.6 | 4.4 | · | -10.6
Cc1ccc(OCCCCN2CCCCC2)cc1 | 1.3 | 1.7 | 5.3 | -13.0 | -5.9
CCCc1nn2c(=O)cc(COC(=O)c3ccc(NC(=O)COc4ccccc4F)cc3)nc2s1 | 2.8 | 1.4 | 0.5 | · | -15.1
COC(=O)[C@H]1[C@H]2C[C@H]3c4[nH]c5ccccc5c4CCN3C[C@H]2CC[C@@H]1O | 1.1 | -0.1 | 0.2 | -132.1* | -93.8
CC1=C(C(=O)Nc2ccc(C)cc2C)C(c2ccccc2F)n2nc(SCC(=O)c3ccc(C)cc3)nc2N1 (centres undefined) | 4.8 | -1.6 | 1.5 | · | -7.0
CCC1CCc2sc(C(=O)NC3CCN(Cc4ccccc4)CC3)cc2C1 (centres undefined) | 8.7 | -5.3 | 14.2 | -72.0* | -32.0
CC(C)(C)c1cc(CCC(=O)NNC(=S)NC(=O)c2ccccc2)cc(C(C)(C)C)c1O | -66.3* | 18.1 | 132.5* | -78.5* | -20.3
O=C1C2=C(C(=O)c3ccccc31)C1O[C@](c3ccsc3)(Cc3ccccc31)O2 | 3.2 | -7.5 | 0.5 | · | ·
O=C(CNC(=O)c1ccc(Cl)cc1Cl)OCc1ccccc1 | -31.9* | -4.5 | -0.4 | 5.3 | -3.1
Fc1cccc(Cl)c1CSc1nnc(CNc2ccccc2)o1 | -40.7* | -11.9 | -0.1 | 1.4 | -5.7
CC1CCc2sc(C(=O)NC3CCN(Cc4ccccc4)CC3)cc2C1 (centres undefined) | -16.3 | · | 37.5* | -95.3* | -18.5
SMILES | D1 antag | D1 potentiator | D1 agonist | DRD3 antagonist | D3 ag
CS(=O)(=O)N(CC(=O)N/N=C/c1cc([N+](=O)[O-])ccc1Cl)c1ccccc1 | -6.6 | -9.8 | 0.2 | -15.5 | -9.1
O=C(CN1C(=O)c2ccccc2S1(=O)=O)N1CCOCC1 | -34.3* | 0.9 | 1.6 | 4.0 | -0.9
CCOC(=O)c1ccccc1NC(=O)Cc1c(C(=O)O)c(C)cn1C | 2.0 | -2.2 | 3.5 | · | 1.2
O=C(N/N=C/c1ccc([N+](=O)[O-])o1)C(=O)Nc1ccc(C(=O)O)cc1 | -3.1 | 5.2 | 1.9 | 2.2 | 3.2
COc1ccc(-c2cc(C(F)(F)F)nc(SCC(=O)NCCc3ccc(OC)c(OC)c3)n2)cc1 | 0.6 | -2.5 | -0.6 | · | -2.6
CC(C)(C)NC(=O)CN(C(=O)C1CSC(=O)C1)c1ccc2c(c1)OCCO2 (centres undefined) | -36.1* | 1.2 | -1.3 | ? | -1.2
Cc1cc(C)c2c(n1)SCC(=O)N2CC(=O)Nc1cccc(C)c1C | -4.3 | 4.7 | 1.8 | · | 2.8
CN(C)CCCn1c(NC(=O)C2CCCCC2)nc2ccccc21 | 1.1 | -3.0 | 0.7 | -51.6* | -22.3
O=C(COc1ccc2ccc(=O)oc2c1)Nc1ccc(CCO)cc1 | -49.4* | -3.0 | 2.5 | 19.8 | -0.5
CC1=C(C)C(=O)C(CCCCC#CCCCC#CCO)=C(C)C1=O | -26.3 | -3.4 | 7.8 | -2.7 | 19.3
CC1(C)C2CCC(CN=C(N)CSS(=O)(=O)O)C1C2 (centres undefined) | · | · | · | -99.5* | -17.9
CCSc1nnc(NC(=O)C(NC(=O)c2ccc(Cl)cc2)C(C)C)s1 (centres undefined) | -6.6 | -8.3 | 3.4 | -60.6* | -33.0
CCCCN(CCCNC(=O)c1cc(Nc2ccc(OC)c(OC)c2)nc2ccccc12)Cc1ccccc1 | -4.3 | -1.1 | 0.2 | · | 6.7
CCn1nc(C)c(CN2CCC(C(=O)Nc3cccc(-c4cccc(F)c4)c3)CC2)c1C | -20.2 | -4.0 | 37.2* | ? | -0.2
CC(=O)Nc1ccc(Nc2nc3ccccc3nc2NS(=O)(=O)c2ccc(Cl)c([N+](=O)[O-])c2)cc1 | · | · | · | -91.0* | 3.4
CCN1CCN(Cc2ccc(NC(=O)Nc3ccccc3OC)cc2)CC1 | -1.9 | -6.7 | -2.5 | -72.4* | -23.5
CC1CC(C)CN(CCCNC(=O)c2ccc3c(c2)N(Cc2ccccc2)C(=O)c2ccccc2S3=O)C1 (centres undefined) | 3.0 | -6.5 | 80.2* | -72.5* | -19.7
COc1ccccc1NC(=S)NNC(=O)c1c(Cl)c(C)nn1C | -11.2 | -5.8 | 20.0 | -14.7 | 4.2
O=C(O)c1cc(O)c2c(c1)[C@H]([C@H]1c3cc(C(=O)O)cc(O)c3C(=O)c3c(O[C@@H]4O[C@H](CO)[C@@H](O)[C@H](O)[C@H]4O)cccc31)c1cccc(OC3O[C@H](CO)[C@@H](O)[C@H](O)[C@H]3O)c1C2=O (some centres undefined) | 6.4 | -1.2 | -1.8 | -13.3 | 0.0
O=C(Nc1ccccc1)N(Cc1c[nH]c2ccccc12)C1CCCCCC1 | 5.6 | 2.1 | 2.9 | · | -7.3
O=C(NCCc1ccccc1)c1ccc(CSc2nc3ccncc3n2Cc2ccccc2F)cc1 | -3.7 | -7.8 | 7.0 | · | -21.0
COc1cc(Nc2cc(C)nc3ncnn23)cc(OC)c1OC | -31.3* | -13.9 | 0.5 | -13.4 | -0.5
c1ccc(Cn2nnnc2CN2CCOCC2)cc1 | -33.6* | -11.1 | 4.3 | 5.5 | 1.5
COc1ccc(CCNC(=O)c2nn(-c3ccc(C)cc3)c(=O)c3c2c2ccccc2n3C)cc1OC | -16.2 | 6.5 | 18.5 | · | 2.4
Oc1c(C(c2ccccc2F)N2CCCCC2)sc2nc(-c3ccco3)nn12 (centres undefined) | · | 0.2 | -3.7 | · | -2.4
Cc1cccc2sc(N3CCN(C(=O)CS(=O)(=O)c4ccc(F)cc4)CC3)nc12 | · | 3.4 | 6.1 | · | -8.5
